MITF TRPM1 HTS – activators of MITF-driven TRPM1 promoter activity in SK-MEL-5 cells; SK-MEL-5 TRPM1-promoter luciferase, 24 h; % of positive control, neutral wells = 0; activation, % at 12.5 µM; actives 0.75% (n = 300,000);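 active means mean activation of at least 80% with every replicate also reaching 80%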;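 further: 0% = neutral control wells and 100% = parthenolide positive control wells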
FXN GAA850 act – activators of GAA850 frataxin (FXN) promoter | actives 0.56% (n = 360,000) | HEK293 lucGAA850 FXN promoter luciferase reporter, 24 h; percent of 10 µM SAHA response | activation, % at 6 µM | AID 540364;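 active means activation above the average of all compounds screened plus 3 SD, cutoff fixed separately per campaign, cut at about 7.5% in these data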;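 further: 0% = DMSO wells and 100% = 10 µM SAHA wells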
Wnt bcat act – activates Wnt/beta-catenin signaling in a reporter cell assay; actives 1.2% (n = 300,000); activator, plate reader; activation, % at 9.35 µM; in the data active means activation above about 30%, passing the limit was not always enough;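 further: 0% = neutral control wells and 100% = positive control wells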
esBAF inh – SWI/SNF esBAF complex inhibition. AID 602393. actives 2% (n = 350,000). mouse ES cells, Bmi1-luciferase knock-in reporter, 24 h; 100% = twice the neutral-well signal. reporter increase, % at 12.5 µM; in the data active means activation above about 40%;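 further: 0% = median of the plate's neutral control wells and 100% = double that signal; a rise in the Bmi1 reporter signal indicates esBAF inhibition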
C2C12 statin – suppressors of simvastatin-induced myotoxicity in C2C12 myotubes | ATP luminescence, 48 h; scaled: DMSO 0, geranylgeraniol control 100 | rescue of ATP level, % at 7.49 µM | actives 0.78% (n = 330,000) | AID 602340;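 active means mean ATP rescue above about 67%, or every replicate alone reaching that limit, limit read from the data, passing the limit was not always enough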;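 further: myotubes were challenged with 10 µM simvastatin during compound exposure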
GAA30 FXN cntr – GAA30 FXN promoter activation counter-screen; shares compounds with FXN GAA850 act; HEK293 lucGAA30 FXN promoter luciferase, 24 h; DMSO = 0%, 5 µM ipriflavone = 100%; activation, % at 6 µM; actives 66% (n = 1,900);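 active means mean activation above the mean of solvent-only control wells plus 3 SD, cut at about 22% in these data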;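 further: counterscreen of GAA850 promoter hits where activity marks nonselective or luminescence artifacts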
FXN GAA850 conf – GAA850 FXN promoter activation confirmation. shares compounds with FXN GAA850 act. actives 86% (n = 1,900). AID 588351. HEK293 lucGAA850 FXN promoter luciferase reporter, 24 h; 100% = activation by SAHA. activation, % at 6 µM;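 active means mean activation above a set limit taken from the primary screen, cut at about 8% in these data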;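 further: 0% = DMSO wells and 100% = 10 µM SAHA wells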
* = called active by the depositor; . = not tested or not shown. The list is not random: actives were taken first. Their share in the collection is about 3.3%.

SMILES	MITF TRPM1 HTS	FXN GAA850 act	Wnt bcat act	esBAF inh	C2C12 statin	GAA30 FXN cntr	FXN GAA850 conf
COc1ccc(/C=N/N=C(/N)N[N+](=O)[O-])c(OC)c1	.	9.7*	1.3	12.8	.	74.7*	26.5*
O=c1cccc2n1CC1CC2CN(c2nc(N3CCCCC3)nc(N3CCCCC3)n2)C1 (stereo unspecified)	7.0	11.1*	0.3	.	.	32.4*	12.3*
CC(C)c1ccc(N2C(=O)NC(=O)/C(=C/C=C/c3ccco3)C2=O)cc1	-99.4	8.7*	3.4	.	.	2.5	20.0*
COC(=O)[C@@H]1[C@@H](CO)[C@@H]2Cn3c(ccc(-c4ccccc4F)c3=O)[C@H]1N2CC1CCCC1	.	.	.	3.3	20.0	.	.
O=c1cccc2n1CC1CC2CN(Cc2c(Cl)cccc2Cl)C1 (stereo unspecified)	0.9	0.8	.	2.3	-9.8	.	.
COC(=O)[C@H]1[C@H](CO)[C@H]2Cn3c(ccc(C4=CCCCC4)c3=O)[C@@H]1N2Cc1ccccn1	.	.	.	-1.9	3.0	.	.
Cc1ccc(N2C(=O)NC(=O)/C(=C/C=C/c3ccco3)C2=O)cc1	-72.6	5.0	.	.	.	.	.
CCCNC(=O)[C@@H]1[C@@H](CO)[C@@H]2Cn3c(cccc3=O)[C@@H]2N1C	.	.	.	3.3	-33.8	.	.
O=C(O)[C@H]1[C@H](CO)[C@H]2Cn3c(ccc(-c4ccncc4)c3=O)[C@@H]1N2S(=O)(=O)c1ccccc1F	.	.	.	-0.6	0.2	.	.
COc1ccc(OC(=O)N(C)C[C@@H]2OCc3ccccc3-c3c(n(C)c4ccccc34)C(=O)N([C@H](C)CO)C[C@@H]2C)cc1	.	11.7*	-1.8	-0.8	-4.8	17.8	9.1*
COC(=O)[C@@H]1[C@@H](CO)[C@@H]2Cn3c(ccc(-c4ccc(F)cc4)c3=O)[C@H]1N2Cc1cccnc1	.	.	.	0.2	-5.6	.	.
CN(C)C(=S)SSC(=S)N(C)C	-55.1	27.4*	-2.4	2.4	9.5	-117.9	-33.7
Cc1ccccc1S(=O)(=O)N1[C@@H]2Cn3c(ccc(-c4cccnc4)c3=O)[C@H]1[C@@H](C(=O)O)[C@@H]2CO	.	.	.	-3.5	-12.9	.	.
CCN(CC)c1ccc(N=Cc2c(O)n(CCC3=CCCCC3)c(=O)[nH]c2=O)cc1	.	3.9	.	-2.6	-19.7	.	.
CN(C)c1ccc(N=Cc2c(O)n(CCC3=CCCCC3)c(=O)[nH]c2=O)cc1	.	24.6*	.	-0.3	-0.7	2.2	6.5
Cc1cc(C)cc(N2C(=O)NC(=O)/C(=C\C=C\c3ccco3)C2=O)c1	-94.4	8.9*	9.5	1.7	-0.1	-48.8	-9.8
Cc1ccc(OC(=O)N(C)C[C@@H]2OCc3ccccc3-c3c(n(C)c4ccccc34)C(=O)N([C@H](C)CO)C[C@H]2C)cc1	.	.	-3.7	.	.	.	.
CN1C(=O)c2ccccc2NC(=O)[C@]12O[C@@H]2c1ccccc1	8.3	13.1*	-3.6	16.0	-1.0	20.1	5.1
CN(C)[C@@H]1C(=O)C(C(N)=O)=C(O)[C@@]2(O)C(=O)C3=C(O)c4c(O)ccc(Cl)c4[C@@](C)(O)C3C[C@@H]12 (stereo partly specified)	-38.1	13.7*	2.0	17.3	-6.1	5.5	0.6

High-throughput results deposited in PubChem BioAssay by several laboratories.
